This excerpt belongs to a sample that is enriched for hits.
nsP2pro inh: inhibitors of chikungunya virus nsP2 protease. Q8JUX6. FRET peptide cleavage, nsP2pro, fluorescence 1 h. Potency, µM (titrated, usually from 24.9 µM), for the others: at the top dose activity change, negative = inhibition, most hits filed as inhibitors. actives 1.1% (n = 31,000). AID 1964107; note: nearly all actives have a fitted effect of over 60% in size
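Enzyme 150 nM, substrate 2.5 uM (both final); Tris-HCl 10 mM pH 8.0 + 0.01% Tween 20; cpd up to 25 uM, 7 pts; 15 min preinc., 1 h RT; fluorescence ex 525/em 598.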
nsP2 cell sec: cell-based CHIKV nsP2 protease inhibition, secondary. actives 10% (n = 450). Potency, µM (top dose mostly 51.1 µM), for the others: at the highest dose activity change, negative = inhibition, hits mostly inhibitors. shares compounds with nsP2pro inh. AID 1964100. cell-based CHIKV nsP2 protease reporter assay; note: nearly all actives have a fitted effect of over 70% in size
NSP2 full ctr: selectivity test for CHIKV nsP2 protease inhibitors: full-length NSP2; shares compounds with nsP2pro inh; Full-length CHIKV NSP2 protease enzymatic counterscreen; Potency, µM (titrated, usually from 50.7 µM), for the others: at the top dose activity change, negative = inhibition, actives largely listed as inhibitors; actives 39% (n = 410); AID 1964101; note: nearly all actives have a fitted effect of over 65% in size
Furin counterscr: human furin inhibition, counterscreen for nsP2pro inhibitors; Recombinant human furin enzymatic counterscreen, fluorogenic substrate; shares compounds with nsP2pro inh; actives 6% (n = 410); AID 1964102; Potency, µM (doses to about 50.6 µM), without a hit: top-dose activity change, negative = inhibition, actives largely listed as inhibitors
NS23 peptide cs: blocks CHIKV nsP2 protease cleavage of endogenous NS2/3 peptide. AID 1964103. Potency, µM (series often up to 51 µM), for the others: at the top dose activity change, negative = inhibition, usual class: inhibitors. Purified CHIKV nsP2 protease, endogenous NS2/3 peptide cleavage. shares compounds with nsP2pro inh. actives 34% (n = 410); note: nearly all actives have a fitted effect of over 55% in size
Papain cs: papain protease inhibition, counterscreen for nsP2pro inhibitors | actives 5% (n = 410) | shares compounds with nsP2pro inh | purified papain protease activity, enzymatic inhibition | AID 1964104 | Potency, µM (highest dose often 51 µM), for inactives: at the highest dose activity change, negative = inhibition, most hits filed as inhibitors
nsP2pro conf qHTS: CHIKV nsP2 protease inhibition, confirmatory qHTS | shares compounds with nsP2pro inh | CHIKV nsP2 protease enzymatic activity, qHTS | Potency, µM (titrated, usually from 25.5 µM), for inactives: at the top dose activity change, negative = inhibition, most hits filed as inhibitors | actives 43% (n = 410) | AID 1964105; note: nearly all actives have a fitted effect of over 75% in size
HCV NS3 4A cs: inhibits HCV NS3/4A protease in an nsP2pro selectivity counterscreen. shares compounds with nsP2pro inh. HCV NS3/4A protease biochemical counterscreen. Potency, µM (highest dose often 50.9 µM), hits mostly inhibitors. actives 20% (n = 410). AID 1964106; note: nearly all actives have a fitted effect of over 55% in size
* marks the source's active call; other numbers are inactive results; i = inactive; u = inconclusive; ! = a repeat was not active; [ ] = remark or other dose. Calls come from the whole dose curve. % is set by controls: 0 for no effect and ±100 for the full control effect; potency is the fitted concentration of half-maximal effect.

SMILES | nsP2pro inh | others
CCCN1C(=O)CCc2cc(NC(=O)NCCCOCC)ccc21 | -1.7%
C=C1C(=O)O[C@H]2C3=C(C)CCC[C@]3(C)C(=O)C[C@@H]12 | u | nsP2 cell sec=u;NSP2 full ctr=u;Furin counterscr=1.6%;NS23 peptide cs=u;Papain cs=u;nsP2pro conf qHTS=u;HCV NS3 4A cs=i
O=C(NCc1nc(-c2ncccn2)no1)c1csc(-c2cccs2)n1 | -4.5%
Cc1ccc(S(=O)(=O)Nc2cnccc2C(=O)Nc2nc(-c3nc4ccccc4s3)cs2)cc1 | i
CC(C)(C)c1ccc(CN2CC3(COCC2=O)CN(c2cnccn2)C3)cc1 | i
C/C=C(\C)C(=O)O | 1.0%
[Hg+][c]1ccccc1 | 0.556µM* | nsP2 cell sec=u;NSP2 full ctr=1.03µM*;Furin counterscr=1.03µM*;NS23 peptide cs=3.66µM*;Papain cs=-2.8%;nsP2pro conf qHTS=0.283µM*;HCV NS3 4A cs=0.231µM*
O=S(=O)(Nc1nc(-c2ccccc2C(F)(F)F)nc2ccccc12)c1ccc(Br)cc1 | i
C[C@@H]1O[C@@H](O[C@H]2[C@@H]3C=CO[C@@H](O[C@@H]4O[C@H](CO)[C@@H](O)[C@H](O)[C@H]4O)[C@@H]3[C@@]3(CO)O[C@@H]23)[C@H](O)[C@H](OC(=O)/C=C/c2ccc(O)c(O)c2)[C@H]1O | u | nsP2 cell sec=6.5%[17.6 µM];NSP2 full ctr=-6.4%[17.3 µM];Furin counterscr=-7.0%[17.3 µM];NS23 peptide cs=-16.5%[17.2 µM];Papain cs=-10.6%[17.2 µM];nsP2pro conf qHTS=-13.9%[8.62 µM];HCV NS3 4A cs=i
CC(C)(C)c1cnc([C@@H]2COCCN2C2CCCCC2)[nH]1 | i
C#C[C@]1(O)CC[C@@H]2[C@@H]3CCC4=CCCC[C@@H]4[C@H]3C(=C)C[C@@]21CC | 26.7%
CC(C)Cc1cc(CC2(NC3CCOCC3)COC2)no1 | i
CSc1ncc(Cl)c(C(=O)NCc2ccc(C)cc2)n1 | -3.2%
COc1cccc(CNc2ccc(S(=O)(=O)Nc3cccc4ccncc34)cc2)c1O | i
O=C(/C=C/c1ccc(O)cc1)OC[C@@]1(O)C=C[C@@H]2C(C(=O)O)=CO[C@@H](O[C@@H]3O[C@H](CO)[C@@H](O)[C@H](O)[C@H]3O)[C@@H]21 | 146.6%[10 µM]
O=C(Cc1nnc(-c2cc3ccccc3[nH]2)s1)Nc1cc(C(F)(F)F)ccc1Cl | -5.3%
CCCCOc1ccc(C(=O)Nc2ccc3c(c2)CCCN3C(=O)c2cccs2)cc1 | -17.1%
CC(C)(C)C1CCC(C(=O)Nc2ccc(S(=O)(=O)Nc3nccs3)cc2)CC1 (configuration not stated) | 5.0%
COc1ccc(-c2nc3ccccc3s2)cc1 | i
Cc1cc(-c2nnc3n2CCCCC3)c(C)n1-c1cccc(C(F)(F)F)c1 | -5.2%
Oc1cccc(-c2c3nc(c(-c4cccc(O)c4)c4ccc([nH]4)c(-c4cccc(O)c4)c4nc(c(-c5cccc(O)c5)c5ccc2[nH]5)CC4)C=C3)c1 | u | nsP2 cell sec=1.5%;NSP2 full ctr=18.3µM*;Furin counterscr=2.3%;NS23 peptide cs=18.3µM*;Papain cs=u;nsP2pro conf qHTS=14.2µM*;HCV NS3 4A cs=i
COc1cccc(CN2CCCC3(CNc4ccccc4[S+](=O)([O-])N3)C2)c1 (configuration not stated) | -6.0%
O=C(Nc1cncc(-c2ccncc2)c1)c1cccs1 | i
Cc1cccc(-n2cnc3cc(C(=O)N4CCCC(C)(C)C4)ccc32)c1 | -4.1%
O=C(NC1CCCCC1)N1Cc2[nH]cnc2C[C@H]1c1nc(-c2ccc(Cl)cc2)no1 | 4.47µM* | nsP2 cell sec=56.3%;NSP2 full ctr=33.5µM*;Furin counterscr=-9.4%;NS23 peptide cs=u;Papain cs=-9.5%;nsP2pro conf qHTS=10.3µM*;HCV NS3 4A cs=i
SMILES | nsP2pro inh | others
Nc1ccc(-c2ccc(NC(=O)c3cccs3)cn2)cc1 | 4.7%
CCCNC(=O)N1CCC(Cc2ccc(CCNC(C)=O)cc2)CC1 | -11.1%
Cc1nn(-c2ccc(C(C)C)cc2)c(C)c1[C@@H]1C=C[C@@H](NC(=O)NC(C)C)C1 | 7.6%[39.2 µM]
CCc1ccc(C2=CC(C)(C)Sc3ccc(C#Cc4ccc(C(=O)O)cc4)cc32)cc1 | 120.5%
O=C(Nc1cccc(F)c1)N1Cc2[nH]cnc2C[C@H]1c1nc(-c2ccncc2)no1 | i
[O]=[V]([OH])([OH])[OH] | -12.6%[2.68 µM]
CC(C)/C=C1\NC(=O)C(C(C)C)n2c1nc1c(c2=O)C=CC=CO1 (configuration not stated) | -21.7%
O=C(Cc1cccc(Cl)c1)N1CCC(C(=O)N2CCC(c3ccccc3)CC2)CC1 | -1.7%
Cc1ccc(C#N)c(NCc2cccnc2Oc2cccc(C(F)(F)F)c2)n1 | i
Cc1cc(C)nc(NC(=S)N2CCN(c3nccc4occc34)CC2)c1 | -2.9%
CO[C@@H]1[C@H](C)OC(O[C@H]2CC(Oc3cc4cc5c(c(O)c4c(O)c3C)C(=O)[C@@H](OC3C[C@@H](OC4C[C@H](OC6C[C@](C)(O)[C@@H](OC(C)=O)[C@H](C)O6)[C@@H](O)[C@H](C)O4)[C@H](O)[C@@H](C)O3)[C@H]([C@@H](OC)C(=O)[C@@H](O)[C@H](C)O)C5)O[C@@H](C)[C@H]2OC(C)=O)C[C@@H]1O (some centres not stated) | -11.3%
COC(=O)c1c(NC(=O)C(C)N2C(=O)c3ccccc3C2=O)sc2c1C(C(=O)OC)CC2 (configuration not stated) | u | nsP2 cell sec=u;NSP2 full ctr=u;Furin counterscr=-8.9%;NS23 peptide cs=5.8µM*;Papain cs=-9.5%;nsP2pro conf qHTS=3.57µM*;HCV NS3 4A cs=i
COc1cccc(S(=O)(=O)Nc2cnccc2C(=O)Nc2nc(-c3ccccc3)cs2)c1 | i
